Experimental data published in the supplement of paper PMC8285479.
Where a name gives a salt, the structure may show the parent alone. ± gives the standard deviation of the averaged measurements. Over roughly 1,900 compounds, “normalised cell viability (NPI; 0 = phenylarsine oxide control, 1 = DMSO control)” has its median near 1; the lowest 2% begin near 0.039. Only a selection was taken, and the lowest values are over-represented in it overall.

System: NCI-H1944
Test: normalised cell viability (NPI; 0 = phenylarsine oxide control, 1 = DMSO control) (fraction of DMSO control); NCI-H1944 is a non-small cell lung cancer line; higher = more viable cells (less compound toxicity)
Conditions: 6 days
[1] = glucocorticoid arm: hydrocortisone 2.75 uM co-treatment, compound 1 µM
[2] = glucocorticoid arm: hydrocortisone 2.75 uM co-treatment, compound 5 µM
[3] = glucocorticoid arm: hydrocortisone 2.75 uM pre-treated 2 days and continued, compound 1 µM
[4] = glucocorticoid arm: hydrocortisone 2.75 uM pre-treated 2 days and continued, compound 5 µM
[5] = glucocorticoid arm: vehicle, compound 1 µM
[6] = glucocorticoid arm: vehicle, compound 5 µM
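Also: CTB read-out in 384-well plates, triplicate wells, NPI normalised per plate against 1 µM phenylarsine oxide (0) and 0.1% DMSO (1) controls.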

| SMILES | normalised cell viability [1] | normalised cell viability [2] | normalised cell viability [3] | normalised cell viability [4] | normalised cell viability [5] | normalised cell viability [6] |
| --- | --- | --- | --- | --- | --- | --- |
| CS(=O)(=O)CCNCc1ccc(-c2ccc3ncnc(Nc4ccc(OCc5cccc(F)c5)c(Cl)c4)c3c2)o1 [Lapatinib Ditosylate (Tykerb)] | 0.945 ± 0.0092 | 0.916 ± 0.017 | 0.981 ± 0.021 | 0.938 ± 0.028 | 0.911 ± 0.02 | 0.868 ± 0.022 |
| CS(=O)(=O)CCNCc1ccc(-c2ccc3ncnc(Nc4ccc(OCc5cccc(F)c5)c(Cl)c4)c3c2)o1 [Lapatinib ditosylate; Lapatinib; Lapatinib Ditosylate] | 0.9643 ± 0.0055 | 0.00258 ± 0.00055 | 0.968 ± 0.014 | 0.0327 ± 0.0022 | 0.947 ± 0.0092 | 0.00168 ± 0.00026 |
| C=CC(=O)Nc1ccc2ncnc(Nc3ccc(OCc4cccc(F)c4)c(Cl)c3)c2c1 | 0.905 ± 0.016 | 0.854 ± 0.043 | 0.92 ± 0.014 | 0.93 ± 0.023 | 0.815 ± 0.021 | 0.623 ± 0.016 |
| CCCCC#Cc1nc(N)c2ncn([C@@H]3O[C@H](C(=O)NCC)[C@@H](O)[C@H]3O)c2n1 | 1.01 ± 0.015 | 0.979 ± 0.011 | 1.007 ± 0.0058 | 1.01 ± 0.014 | 1.01 | 1.003 ± 0.0058 |
| O=c1[nH]cc(F)c(=O)[nH]1 [5-Fluorouracil] | 0.98 ± 0.002 | 0.766 ± 0.0085 | 0.981 ± 0.012 | 0.984 ± 0.015 | 0.9837 ± 0.0084 | 0.729 ± 0.03 |
| O=c1[nH]cc(F)c(=O)[nH]1 [5-Fluorouracil; Fluorouracil] | 1.043 ± 0.0058 | 0.706 ± 0.037 | 1.01 ± 0.015 | 0.838 ± 0.011 | 0.971 ± 0.0044 | 0.522 ± 0.032 |
| CN(C(Cc1ccc(OS(=O)(=O)c2cccc3cnccc23)cc1)C(=O)N1CCN(c2ccccc2)CC1)S(=O)(=O)c1cccc2cnccc12 (centres undefined) | 1.02 ± 0.011 | 0.993 ± 0.015 | 1.007 ± 0.0058 | 0.974 ± 0.029 | 1.01 | 1.01 |
| CN1CC[C@H](c2c(O)cc(O)c3c(=O)cc(-c4ccccc4Cl)oc23)[C@H](O)C1 [Flavopiridol hydrochloride] | 0.0447 ± 0.0058 | 0.0238 ± 0.0012 | 0.066 ± 0.0098 | 0.0883 ± 0.016 | 0.0103 ± 0.0015 | 0.00802 ± 0.0019 |
| CN1CC[C@@H](c2c(O)cc(O)c3c(=O)cc(-c4ccccc4Cl)oc23)[C@@H]1CO | 0.183 ± 0.011 | 0.031 ± 0.004 | 0.601 ± 0.026 | 0.0698 ± 0.0051 | 0.0431 ± 0.0039 | 0.00913 ± 0.002 |
| CN1CC[C@H](c2c(O)cc(O)c3c(=O)cc(-c4ccccc4Cl)oc23)[C@H](O)C1 [Flavopiridol (Alvocidib)] | 0.0613 ± 0.0073 | 0.0242 ± 0.0072 | 0.109 ± 0.015 | 0.0932 ± 0.025 | 0.0171 ± 0.0043 | 0.00703 ± 0.0012 |
| COc1ccc(CCN(C)CCCC(C#N)(c2cc(OC)c(OC)c(OC)c2)C(C)C)cc1OC (racemic) [(±)-Methoxyverapamil hydrochloride] | 1.007 ± 0.0058 | 0.998 ± 0.039 | 1.01 ± 0.01 | 1.01 ± 0.019 | 0.9847 ± 0.0042 | 0.999 ± 0.018 |
| Cc1cnc(NC(=O)Nc2cc(Br)c(C)cc2OC[C@@H]2CNCCO2)cn1 | 1.03 ± 0.015 | 0.827 ± 0.041 | 1.04 ± 0.015 | 1.04 ± 0.011 | 0.776 ± 0.01 | 0.334 ± 0.027 |
| CCCCCCCCCCCCCCCc1cccc(OCC)c1C(=O)Nc1ccc(Cl)c(C(F)(F)F)c1 | 1.01 ± 0.014 | 1.01 ± 0.011 | 1.01 ± 0.02 | 1.02 ± 0.016 | 0.9997 ± 0.0097 | 1 ± 0.0054 |
| N#C[C@@H]1CCCN1C(=O)CNC12CC3CC(CC(O)(C3)C1)C2 [Vildagliptin (LAF-237)] | 0.994 ± 0.0087 | 1 ± 0.011 | 0.9973 ± 0.0046 | 1.004 ± 0.01 | 0.998 ± 0.012 | 1.01 |
| CN1CCN(S(=O)(=O)c2ccc(-c3cnc(N)c(C(=O)Nc4cccnc4)n3)cc2)CC1 | 1.113 ± 0.011 | 1.2 ± 0.015 | 1.1 ± 0.011 | 1.1 ± 0.021 | 0.743 ± 0.0076 | 0.959 ± 0.021 |
| Cc1c(CN2CCN(C(=O)[C@H](C)O)CC2)sc2c(N3CCOCC3)nc(-c3cnc(N)nc3)nc12 | 0.631 ± 0.017 | 0.433 ± 0.034 | 0.59 ± 0.02 | 0.399 ± 0.076 | 0.757 ± 0.035 | 0.552 ± 0.033 |
| CS(=O)(=O)N1CCN(Cc2cc3nc(-c4cccc5[nH]ncc45)nc(N4CCOCC4)c3s2)CC1 | 1.02 ± 0.022 | 1.05 ± 0.015 | 1.02 ± 0.011 | 1.05 ± 0.015 | 0.998 ± 0.012 | 1.005 ± 0.0087 |
| COc1ccc(-c2nc(N3CCOCC3)c3sc(CN(C)c4ncc(C(=O)NO)cn4)cc3n2)cn1 | 0.00442 ± 0.0038 | 0.00164 ± 0.00085 | 0.0384 ± 0.044 | 0.00149 ± 0.001 | 0.00371 ± 0.0034 | 0.000104 ± 0.00053 |
| C[C@H]1c2cccc(O)c2C(O)=C2C(=O)[C@]3(O)C(O)=C(C(N)=O)C(=O)[C@@H](N(C)C)[C@@H]3[C@@H](O)[C@@H]21 [Doxycycline HCl] | 0.994 ± 0.007 | 0.986 ± 0.026 | 0.9957 ± 0.0031 | 0.99 ± 0.006 | 0.9947 ± 0.0025 | 1 ± 0.015 |
| NCC(O)C1CCCCCCC1 (centres undefined) [2-Cyclooctyl-2-hydroxyethylamine hydrochloride] | 0.987 ± 0.012 | 0.971 ± 0.016 | 0.998 ± 0.013 | 0.972 ± 0.02 | 0.9697 ± 0.0015 | 0.9663 ± 0.0085 |
| CCC(=O)NCC[C@@H]1CCc2ccc3c(c21)CCO3 [Ramelteon] | 1 ± 0.018 | 1.01 ± 0.011 | 1.006 ± 0.0069 | 1.01 ± 0.019 | 0.9943 ± 0.009 | 0.9933 ± 0.0061 |
| Nc1nc(Cl)nc2c1ncn2[C@@H]1O[C@H](CO)[C@@H](O)[C@@H]1F [Clofarabine] | 0.124 ± 0.015 | 0.146 ± 0.0052 | 0.341 ± 0.017 | 0.302 ± 0.017 | 0.0363 ± 0.0032 | 0.0483 ± 0.0032 |
| Nc1ncn([C@H]2C[C@H](O)[C@@H](CO)O2)c(=O)n1 [5-Aza-2'-deoxycytidine] | 1.087 ± 0.0058 | 1.12 ± 0.05 | 1.07 ± 0.01 | 1.09 ± 0.015 | 0.581 ± 0.051 | 0.296 ± 0.027 |
| Nc1nc(Cl)nc2c1ncn2[C@@H]1O[C@H](CO)[C@@H](O)[C@H]1O [2-Chloroadenosine] | 0.998 ± 0.013 | 0.982 ± 0.011 | 0.998 ± 0.011 | 0.974 ± 0.052 | 0.9847 ± 0.0078 | 0.9883 ± 0.0078 |
